Assay outcomes as filed in PubChem.
FXN GAA850 act: FXN promoter activators, primary screen, cell-based, luciferase luminescence, HEK293 lucGAA850; AID 540364, 2011; HEK293 lucGAA850 FXN promoter luciferase reporter, 24 h; percent of 10 µM SAHA response; activation, % at 6 µM; 360,000 tested, 0.56% active;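 active = activation above the average of all compounds screened plus 3 SD, cutoff fixed separately per campaign, cut at about 7.5% in these data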;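 note: 0% = DMSO wells and 100% = 10 µM SAHA wells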
hgDAF-12 ag: H. glycines DAF-12 receptor agonists, primary screen, cell-based, luminescence, HEK293, GAL4 fusion, UAS-luciferase; HEK293 GAL4-hgDAF12 UAS-luciferase reporter, agonist luminescence; normalized to butyrate control; Nuclear hormone receptor DAF-12 (Heterodera glycines), GAL4 fusion; activation, % at 6.8 µM; AID 687014, 2013; 370,000 tested, 1.8% active;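 active = activation above a cutoff set at the mean of all screened compounds plus 3 SD, cut at about 10% in these data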;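 note: 0% = DMSO wells and 100% = sodium butyrate wells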
DAX1 inh-1: DAX1 (NR0B1) inhibitors, primary screen, cell-based, HEK293, Gal4-DAX1, luciferase luminescence. 340,000 tested, 0.99% active. HEK293 Gal4-DAX1 luciferase reporter. inhibition, % at 6.75 µM. Nuclear receptor subfamily 0 group B member 1 (Homo sapiens), P51843;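 active = inhibition above the mean over all tested compounds plus 3 SD, cut at about 4.2% in these data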;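 note: 0% = DAX1-transfected cells with DMSO and 100% = empty-vector control cells with DMSO; inhibition shows as a rise in luminescence from relieved DAX1 repression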
Target sequence (P51843 207-470 limits assumed): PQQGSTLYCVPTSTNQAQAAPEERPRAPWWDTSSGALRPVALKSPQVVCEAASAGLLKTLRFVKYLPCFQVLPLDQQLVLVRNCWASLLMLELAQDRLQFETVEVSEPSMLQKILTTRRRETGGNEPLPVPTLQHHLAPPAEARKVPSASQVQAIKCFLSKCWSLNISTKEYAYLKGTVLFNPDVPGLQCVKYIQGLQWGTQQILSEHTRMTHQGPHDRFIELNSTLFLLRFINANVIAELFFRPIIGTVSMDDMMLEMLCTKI
ssDAF-12 act: S. stercoralis DAF-12 nuclear receptor activators, primary screen, cell-based, luminescence, HEK293, GRIP1 co-expression, lit1-tk-luc | Nuclear hormone receptor DAF-12 (Strongyloides stercoralis) | HEK293 ssDAF-12/GRIP1 lit1-tk-luc reporter; % of 3 µM dafachronic acid response | activation, % at 6.8 µM | 370,000 tested, 1% active | AID 652126, 2013;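 active = activation above the mean over all tested compounds plus 3 SD, cut at about 0.9% in these data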;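 note: 0% = DMSO-only wells and 100% = 3 µM delta7-dafachronic acid wells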
hcDAF-12 act: H. contortus DAF-12 nuclear receptor activators, primary screen, cell-based, luminescence, HEK293, lit1-tk-luc reporter; HEK293 hcDAF-12 lit1-tk-luc reporter; 0% DMSO, 100% Δ7-dafachronic acid; activation, % at 6.8 µM; 370,000 tested, 1.4% active;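 active = activation above the mean of all tested compounds plus 3 SD, cut at about 5.5% in these data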;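 note: 100% = response to 3 µM Δ7-dafachronic acid high control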
DAX1 inh-2: DAX1 (NR0B1) inhibitors on StAR promoter, primary screen, cell-based, luminescence, SF-1 (NR5A1), full-length DAX-1; inhibition, % at 6.8 µM; 370,000 tested, 1.1% active; HEK293T StAR-luciferase reporter, SF-1/DAX-1 repression relief; AID 652010, 2013;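 active = inhibition above the mean over all tested compounds plus 3 SD, cut at about 3.6% in these data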;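 note: 0% = DAX-1 cells with DMSO and 100% = cells lacking DAX-1 with DMSO; higher inhibition means more luminescence from relief of DAX-1 repression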
GAA30 counter: GAA30 FXN promoter activators, confirmation, counter-screen for GAA850 frataxin promoter activator project, cell-based, luminescence, HEK293, lucGAA30, triplicate | HEK293 lucGAA30 FXN promoter luciferase, 24 h; DMSO = 0%, 5 µM ipriflavone = 100% | activation, % at 6 µM | 1,900 tested, 66% active | shares compounds with FXN GAA850 act;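 active = mean activation above the mean of solvent-only control wells plus 3 SD, cut at about 22% in these data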;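 note: counterscreen of GAA850 promoter hits where activity marks nonselective or luminescence artifacts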
FXN GAA850 conf: FXN GAA850 promoter activators in reporter cells, confirmation, cell-based, luminescence, HEK293 lucGAA850, triplicate; shares compounds with FXN GAA850 act; HEK293 lucGAA850 FXN promoter luciferase reporter, 24 h; 100% = activation by SAHA; activation, % at 6 µM; 1,900 tested, 86% active; AID 588351, 2011;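 active = mean activation above a set limit taken from the primary screen, cut at about 8% in these data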;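 note: 0% = DMSO wells and 100% = 10 µM SAHA wells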
Active calls of the source: *; nt = not tested or not shown. Hits are enriched below; roughly 4.5% of the tested compounds scored in any of these assays.

SMILES	FXN GAA850 act	hgDAF-12 ag	DAX1 inh-1	ssDAF-12 act	hcDAF-12 act	DAX1 inh-2	GAA30 counter	FXN GAA850 conf
CC(C)c1ccc(OCC(=O)N2CCCCCC2)c(Br)c1	7.8*	11.4*	1.0	-1.5	2.2	0.7	86.1*	28.9*
O=C(NC1CCCCN(Cc2cccc(C(F)(F)F)c2)C1=O)c1cccc(C(F)(F)F)c1 (stereo unspecified)	nt	-1.7	nt	-1.1	-2.5	-1.0	nt	nt
CN=c1scc(-c2ccc(F)cc2)n1/N=C/c1ccc(O)c(O)c1	9.3*	-0.5	-0.6	-0.8	6.3*	0.8	34.1*	14.0*
CCC(CC)c1nnc(NC(=O)CN2C(=O)C3C4C=CC(C4)C3C2=O)s1 (stereo unspecified)	9.9*	1.6	1.4	-1.1	-0.4	0.3	14.1	7.0
COc1cc(C#Cc2ccc3cc(CCO)oc(=O)c3c2)cc(OC)c1	7.8*	7.0	2.3	-0.3	3.7	1.3	106.4*	37.6*
CN(C(=S)NC(=O)/C=C/c1ccc(F)cc1)C1CCCCC1	1.8	-0.7	0.2	-0.9	-3.5	-0.5	nt	nt
CN1C(=O)C[C@@](C#N)(C(=O)NCc2ccc3c(c2)OCO3)[C@H]1c1ccccc1	nt	2.5	nt	-0.4	1.1	1.8	nt	nt
O=C1[C@H]2[C@@H](c3ccc(F)cc3)N3C(=O)N(c4ccccc4)C(=O)[C@@]3(Cc3ccccc3)[C@H]2C(=O)N1C1CCCCC1	10.2*	2.7	-2.0	-1.3	-0.2	0.2	23.2*	7.0
COc1ccc(-n2c(SCC(=O)Nc3ccc(Oc4ccccc4)cc3)nnc2-c2ccc(C)cc2)cc1	nt	-2.6	nt	-1.2	-1.3	-0.4	nt	nt
COc1ccc(-c2nnc(SCC(=O)N3CCOCC3)o2)cc1	7.7*	8.9	3.7	-0.6	4.7	1.2	100.9*	29.5*
Cc1ccccc1N1CCN(C2=Nc3ccccc3Sc3ccccc32)CC1	nt	-7.2	nt	-1.9	-3.3	-1.3	nt	nt
Cn1c(CCN2CCCCC2)nc2cc([N+](=O)[O-])ccc21	7.7*	-3.6	2.9	-1.6	0.3	0.2	18.4	17.1*
COc1ccc(OC)c(NC(=O)c2nc3ccccc3s2)c1	3.1	-0.8	0.2	-1.1	-0.1	0.3	nt	nt
OC12CCCCC1C(c1ccc3c(c1)OCO3)N(Cc1ccc(F)cc1)CC2 (stereo unspecified)	14.8*	0.6	0.1	-1.4	-1.2	0.0	21.3	11.8*
O=C(CNc1cccc2ccccc12)N/N=C/C(Br)=C/c1ccccc1	12.7*	-2.4	-1.2	0.8	3.4	-1.5	-19.4	2.0
O=C(NC1CCN(Cc2ccccc2)CC1)c1ccccc1Cl	1.3	-1.8	-1.1	-0.6	0.5	-0.3	nt	nt
Cc1n[nH]c(C)c1S(=O)(=O)N(CC(=O)NC1CCCC1)c1ccc(C(C)C)cc1	8.2*	-2.2	-2.9	-1.7	-2.3	-0.9	21.3	9.5*
O=C(NC(=S)Nc1ccc(Br)cn1)c1cncc(Br)c1	-1.5	-0.5	0.2	-1.3	-0.6	0.5	nt	nt
N#C/C(=C\c1ccncc1)c1nc2ccccc2[nH]1	8.8*	4.2	nt	-0.9	0.2	0.1	33.2*	9.3*
CN(C)c1ccc(-c2nnn(Cc3ccccc3Br)n2)cc1	12.4*	3.8	-0.4	-1.3	0.6	0.6	70.3*	26.3*
CCC(=O)c1coc2ccc(O)cc12	-2.2	-1.3	0.3	-1.2	-0.1	-0.2	nt	nt
COCc1cc(C)nc(SCC(=O)c2ccc(O)c(O)c2)c1C#N	10.4*	-2.5	3.8	-1.5	-2.7	-0.7	39.7*	17.8*
O=C(CN1C(=O)C2(OCCCO2)c2ccccc21)NCc1ccc2ccccc2c1	nt	-3.9	nt	-1.4	-2.2	-1.1	nt	nt
COC(=O)[C@]1(C)N[C@H](CN(C)C(=O)Nc2ccc(Cl)cc2)[C@@H]2C(=O)N(Cc3ccccc3)C(=O)[C@@H]21	17.6*	1.4	-1.7	-1.2	-1.8	-0.6	23.8*	13.4*
Nc1c(C=C2C=CC(=O)C=C2)c(=O)nc2snc(SCc3ccccc3)n12	7.7*	-0.6	1.2	-1.1	-0.4	0.9	58.9*	15.2*
SMILES	FXN GAA850 act	hgDAF-12 ag	DAX1 inh-1	ssDAF-12 act	hcDAF-12 act	DAX1 inh-2	GAA30 counter	FXN GAA850 conf
COc1ccc2c(c1)oc(=O)c1cc(OC)ccc12	7.9*	12.7*	4.6*	-0.3	0.4	2.7	122.3*	43.9*
CCc1nc(C)ccc1OCC(=O)N1CCc2c([nH]c3ccccc23)C1c1ccccn1 (stereo unspecified)	-0.4	-1.5	-0.7	-0.8	-0.4	-0.8	nt	nt
CC(=O)Nc1cnc(-c2cc(C)c(O)c(C)c2)cn1	2.2	2.8	nt	-0.8	1.1	1.8	nt	nt
N/C(=N\OC(=O)/C=C/c1ccccc1Cl)c1cccnc1	2.7	6.9	nt	-0.2	3.8	1.5	nt	nt
Cc1cc(Cl)ccc1OCCCC(=O)N1CCCCC1	8.6*	3.4	0.6	-0.7	1.5	1.4	78.9*	30.5*
CCNc1nc(N)nc(-c2cc(Cl)ccc2O)n1	16.6*	nt	-0.3	nt	nt	nt	150.5*	93.4*
COc1ccc2nc(SC(C(=O)c3ccccc3)c3ccccc3)nc(C)c2c1 (stereo unspecified)	11.2*	-1.3	-0.3	-1.2	-0.3	-0.1	20.0	19.2*
